This passage reports percent growth inhibition results from the supplement of paper PMC6658780.

Where a name gives a salt, the structure may show the parent alone. ± gives the standard deviation of the averaged measurements.

The first experiment deals with Klebsiella pneumoniae KPC-119. In words: percent growth inhibition of drug + antibiotic vs DMSO control; higher = more growth inhibition. The conditions noted are these: antibiotic (0.125x MIC): colistin; 20 µM.
`CCn1cc(C(=O)O)c(=O)c2cc(F)c(N3CCNCC3)nc21` [Enoxacin]: the percent growth inhibition worked out at 97.72 ± 0.24%.
On the same count and under the same terms, in the case of `C[C@@H]1CN(c2c(F)c(N)c3c(=O)c(C(=O)O)cn(C4CC4)c3c2F)C[C@H](C)N1` [Sparfloxacin] it was 99.2 ± 0.83%; in that of `COc1cccc2c1C(=O)c1c(O)c3c(c(O)c1C2=O)C[C@@](O)(C(C)=O)C[C@@H]3O[C@H]1C[C@H](N)[C@H](O)[C@H](C)O1` [Daunorubicin hydrochloride], 97.24 ± 0.46%.
For the compound `COC(=O)N/N=C/c1c[n+]([O-])c2ccccc2[n+]1[O-]` [Carbadox], the percent growth inhibition was determined as 87.5 ± 11%.
`C=CC1=C(C(=O)O)N2C(=O)[C@@H](NC(=O)/C(=N\OCC(=O)O)c3csc(N)n3)[C@H]2SC1` [Cefixime]: the percent growth inhibition is 97.8 ± 1.9%.
For the compound `CCCCC(CC)CNC(=N)NC(=N)NCCCCCCNC(=N)NC(=N)NCC(CC)CCCC` (stereo unspecified) [Alexidine dihydrochloride], the percent growth inhibition was 94.8 ± 1.6%.
As to `CC1COc2c(N3CCN(C)CC3)c(F)cc3c(=O)c(C(=O)O)cn1c23` (stereo unspecified) [Ofloxacin], the percent growth inhibition stood at 97.8 ± 1.4%.
The same measure, in the same setting: in the case of `CS(=O)(=O)c1ccc([C@@H](O)[C@@H](CF)NC(=O)C(Cl)Cl)cc1` [Florfenicol] it was 88.4 ± 7.8%; in that of `CN(C(=O)CN(CCO)CC(=O)N(C)C(C)(C)Cc1ccccc1)C(C)(C)Cc1ccccc1` [Oxethazaine], 95.6 ± 1.6%; in that of `Oc1c(I)cc(Cl)c2cccnc12` [Clioquinol], 98.97 ± 0.28%.
Turning to `NCC[C@H](O)C(=O)N[C@@H]1C[C@H](N)[C@@H](O[C@H]2O[C@H](CN)[C@@H](O)[C@H](O)[C@H]2O)[C@H](O)[C@H]1O[C@H]1O[C@H](CO)[C@@H](O)[C@H](N)[C@H]1O` [Amikacin hydrate], the percent growth inhibition amounted to 92.29 ± 0.57%.

The same experiment, now with this note: antibiotic (0.125x MIC): gentamicin; 7 µM.
In the case of `CCn1cc(C(=O)O)c(=O)c2cc(F)c(N3CCNCC3)nc21` [Enoxacin], the percent growth inhibition was -1.06 ± 6.9%.
For the compound `CO/N=C(\C(=O)N[C@@H]1C(=O)N2C(C(=O)O)=C(C[N+]3(C)CCCC3)CS[C@H]12)c1csc(N)n1` [Cefepime hydrochloride], the percent growth inhibition worked out at 37.1 ± 3.7%.
The same measure, in the same setting: next, `COC(=O)N/N=C/c1c[n+]([O-])c2ccccc2[n+]1[O-]` [Carbadox]: 15.7 ± 0.29%; `C/C(=C\C(=O)OCCCCCCCCC(=O)O)C[C@@H]1OC[C@H](C[C@@H]2O[C@H]2[C@@H](C)[C@H](C)O)[C@@H](O)[C@H]1O` [Mupirocin]: 16.2 ± 3.3%; `C=CC1=C(C(=O)O)N2C(=O)[C@@H](NC(=O)/C(=N\OCC(=O)O)c3csc(N)n3)[C@H]2SC1` [Cefixime]: 29.8 ± 2%.
On to `O=C1NCCN1c1ncc([N+](=O)[O-])s1` [Niridazole], for which the percent growth inhibition came out at 38.6 ± 6.3%.
With `CCCCC(CC)CNC(=N)NC(=N)NCCCCCCNC(=N)NC(=N)NCC(CC)CCCC` (stereo unspecified) [Alexidine dihydrochloride], the percent growth inhibition was found to be 99.857 ± 0.088%.
Consider `CC1COc2c(N3CCN(C)CC3)c(F)cc3c(=O)c(C(=O)O)cn1c23` (stereo unspecified) [Ofloxacin], for which the percent growth inhibition is 99.97 ± 0.11%.
Regarding `NCC[C@H](O)C(=O)N[C@@H]1C[C@H](N)[C@@H](O[C@H]2O[C@H](CN)[C@@H](O)[C@H](O)[C@H]2O)[C@H](O)[C@H]1O[C@H]1O[C@H](CO)[C@@H](O)[C@H](N)[C@H]1O` [Amikacin hydrate], the percent growth inhibition was 30.1 ± 9.4%.

The same experiment, now with this note: antibiotic (0.125x MIC): gentamicin; 20 µM.
As for `C/C(=C\C(=O)OCCCCCCCCC(=O)O)C[C@@H]1OC[C@H](C[C@@H]2O[C@H]2[C@@H](C)[C@H](C)O)[C@@H](O)[C@H]1O` [Mupirocin], the percent growth inhibition turned out to be 41.1 ± 2.1%.
For `C=CC1=C(C(=O)O)N2C(=O)[C@@H](NC(=O)/C(=N\OCC(=O)O)c3csc(N)n3)[C@H]2SC1` [Cefixime], the percent growth inhibition is 97.5 ± 3.4%.
Turning to `O=C1NCCN1c1ncc([N+](=O)[O-])s1` [Niridazole], the percent growth inhibition is 95.7 ± 4.1%.
Turning to `CCCCC(CC)CNC(=N)NC(=N)NCCCCCCNC(=N)NC(=N)NCC(CC)CCCC` (stereo unspecified) [Alexidine dihydrochloride], the percent growth inhibition came to 99.929 ± 0.046%.
`CC1COc2c(N3CCN(C)CC3)c(F)cc3c(=O)c(C(=O)O)cn1c23` (stereo unspecified) [Ofloxacin]: the percent growth inhibition came to 99.953 ± 0.055%.
As for `Nc1nc(/C(=C/CC(=O)O)C(=O)N[C@@H]2C(=O)N3C(C(=O)O)=CCS[C@H]23)cs1` [Ceftibuten], the percent growth inhibition stood at 99.37 ± 0.26%.
Consider `NCC[C@H](O)C(=O)N[C@@H]1C[C@H](N)[C@@H](O[C@H]2O[C@H](CN)[C@@H](O)[C@H](O)[C@H]2O)[C@H](O)[C@H]1O[C@H]1O[C@H](CO)[C@@H](O)[C@H](N)[C@H]1O` [Amikacin hydrate], for which the percent growth inhibition was 99.83 ± 0.21%.

The same experiment, now with this note: antibiotic (0.125x MIC): meropenem; 20 µM.
Turning to `CCCCC(CC)CNC(=N)NC(=N)NCCCCCCNC(=N)NC(=N)NCC(CC)CCCC` (stereo unspecified) [Alexidine dihydrochloride], the percent growth inhibition was determined as 100.04 ± 0.0019%.
In the case of `CC1COc2c(N3CCN(C)CC3)c(F)cc3c(=O)c(C(=O)O)cn1c23` (stereo unspecified) [Ofloxacin], the percent growth inhibition was 99.92 ± 0.12%.
`Nc1nc(/C(=C/CC(=O)O)C(=O)N[C@@H]2C(=O)N3C(C(=O)O)=CCS[C@H]23)cs1` [Ceftibuten]: the percent growth inhibition was found to be 94.5 ± 4.1%.
On to `NCC[C@H](O)C(=O)N[C@@H]1C[C@H](N)[C@@H](O[C@H]2O[C@H](CN)[C@@H](O)[C@H](O)[C@H]2O)[C@H](O)[C@H]1O[C@H]1O[C@H](CO)[C@@H](O)[C@H](N)[C@H]1O` [Amikacin hydrate], for which the percent growth inhibition was determined as 99.71 ± 0.1%.
